# Experimental data reported in the supplement of paper PMC8728848.
# The entries come from a sample that favours the strongest signals as a whole.
# B1: Banana lectin (Musa acuminata) (protein)
# chain: MNGAIKVGAHGGNGGSAFDMGPAYRIISVKIFSGDVVDGVDVTFTYYGKTETRHYGGSGGTPHEIVLQEGEYLVGMAGEVANYHGAVVLGKLGFSTNKKAYGPFGNTGGTPFSLPIAAGKISGFFGRGGKFLDAIGVYLEPLEHHHHHH
# Tests used:
# Experiment in all cases: glycan array binding signal (z-score within array); higher = stronger binding
# Conditions in all cases: glycan notation: IUPAC condensed, linker removed; mutation: W10H
# [1] = biological target: Fuc(a1-2)Gal(b1-3)GalNAc(b1-3)Gal(a1-4)Gal(b1-4)Glc
# Outline: (§1)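 Glycan array data were curated from 3228 arrays in the Consortium for Functional Glycomics database and kept only where the protein sequence was available. Glycan names were converted to IUPAC-condensed notation, and columns mapping to the same glycan were averaged. The binding signal is a within-array Z-score, averaged across arrays of the same protein sequence at different concentrations or buffers and across linkers. Negative Z-scores can be read as non-binding.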
# [2] = biological target: Fuc(a1-2)Gal(b1-3)[Fuc(a1-4)]GlcNAc
# Outline: as §1
# [3] = biological target: Fuc(a1-2)Gal(b1-4)[Fuc(a1-3)]GlcNAc(b1-3)Gal(b1-4)[Fuc(a1-3)]GlcNAc(b1-3)Gal(b1-4)[Fuc(a1-3)]GlcNAc
# Outline: as §1
# [4] = biological target: Fuc(a1-2)Gal(b1-4)[Fuc(a1-3)]GlcNAc(b1-3)[Neu5Ac(a2-6)Gal(b1-4)GlcNAc(b1-6)]Gal(b1-4)Glc
# Outline: as §1
# [5] = biological target: Fuc(a1-2)[Gal(a1-3)]Gal(b1-3)GlcNAc(b1-3)GalNAc
# Outline: as §1
# [6] = biological target: Fuc(a1-2)[Gal(a1-3)]Gal(b1-3)GlcNAc(b1-6)GalNAc
# Outline: as §1
# [7] = biological target: Fuc(a1-2)[Gal(a1-3)]Gal(b1-4)GlcNAc(b1-2)Man
# Outline: as §1
# [8] = biological target: Fuc(a1-2)[Gal(a1-3)]Gal(b1-4)GlcNAc(b1-3)[Fuc(a1-2)[Gal(a1-3)]Gal(b1-4)GlcNAc(b1-6)]GalNAc
# Outline: as §1
# [9] = biological target: Fuc(a1-2)[GalNAc(a1-3)]Gal(b1-3)GalNAc(b1-3)Gal(a1-4)Gal(b1-4)Glc
# Outline: as §1
# [10] = biological target: Fuc(a1-3)[Gal(b1-4)]GlcNAc(b1-2)Man(a1-3)[Fuc(a1-3)[Gal(b1-4)]GlcNAc(b1-2)Man(a1-6)]Man(b1-4)GlcNAc(b1-4)[Fuc(a1-6)]GlcNAc
# Outline: as §1
# [11] = biological target: Fuc(a1-3)[Gal(b1-4)]GlcNAc(b1-3)Gal(b1-4)[Fuc(a1-3)]GlcNAc
# Outline: as §1
# [12] = biological target: Fuc(a1-3)[Gal(b1-4)]GlcNAc(b1-3)GalNAc
# Outline: as §1
# [13] = biological target: Fuc(a1-3)[GalNAc(b1-4)]GlcNAc6S
# Outline: as §1
# Gal(a1-2)Gal = biological target: Gal(a1-2)Gal
# Outline: as §1
# Gal(a1-3)Gal(b1-3)GlcNAc = biological target: Gal(a1-3)Gal(b1-3)GlcNAc
# Outline: as §1
# Gal(a1-4)Gal(b1-4)Glc = biological target: Gal(a1-4)Gal(b1-4)Glc
# Outline: as §1
# [14] = biological target: Gal(a1-4)Gal(b1-4)GlcNAc(b1-3)Gal(b1-4)Glc
# Outline: as §1
# Gal(b1-2)Gal = biological target: Gal(b1-2)Gal
# Outline: as §1
# Gal(b1-3)Gal = biological target: Gal(b1-3)Gal
# Outline: as §1
# Gal(b1-3)GlcNAc(b1-2)Man = biological target: Gal(b1-3)GlcNAc(b1-2)Man
# Outline: as §1
# [15] = biological target: Gal(b1-3)GlcNAc(b1-3)Gal(b1-4)[Fuc(a1-3)]GlcNAc
# Outline: as §1
# [16] = biological target: Gal(b1-3)[GlcNAc(b1-6)]GalNAc
# Outline: as §1
# [17] = biological target: Gal(b1-4)GlcNAc(b1-2)Man(a1-3)[Gal(b1-4)GlcNAc(b1-2)Man(a1-6)]Man(b1-4)GlcNAc(b1-4)GlcNAc
# Outline: as §1
# [18] = biological target: Gal(b1-4)GlcNAc(b1-2)[Gal(b1-4)GlcNAc(b1-4)]Man(a1-3)[GlcNAc(b1-4)][Gal(b1-4)GlcNAc(b1-2)[Gal(b1-4)GlcNAc(b1-6)]Man(a1-6)]Man(b1-4)GlcNAc(b1-4)GlcNAc
# Outline: as §1
# [19] = biological target: Gal(b1-4)GlcNAc(b1-2)[Gal(b1-4)GlcNAc(b1-6)]Man(a1-6)[Gal(b1-4)GlcNAc(b1-2)Man(a1-3)]Man(b1-4)GlcNAc(b1-4)[Fuc(a1-6)]GlcNAc
# Outline: as §1
# [20] = biological target: Gal(b1-4)GlcNAc(b1-2)[Gal(b1-4)GlcNAc(b1-6)]Man(a1-6)[GlcNAc(b1-4)][Gal(b1-4)GlcNAc(b1-2)Man(a1-3)]Man(b1-4)GlcNAc(b1-4)GlcNAc
# Outline: as §1
# [21] = biological target: Gal(b1-4)GlcNAc(b1-3)Gal(b1-4)GlcNAc(b1-2)[Gal(b1-4)GlcNAc(b1-3)Gal(b1-4)GlcNAc(b1-6)]Man(a1-6)[Gal(b1-4)GlcNAc(b1-3)Gal(b1-4)GlcNAc(b1-2)Man(a1-3)]Man(b1-4)GlcNAc(b1-4)GlcNAc
# Outline: as §1
# [22] = biological target: Gal(b1-4)GlcNAc(b1-3)Gal(b1-4)GlcNAc(b1-6)[Gal(b1-3)]GalNAc
# Outline: as §1
# [23] = biological target: Gal(b1-4)GlcNAc(b1-3)[Fuc(a1-3)GlcNAc(b1-6)]Gal(b1-4)Glc
# Outline: as §1
# [24] = biological target: Gal(b1-4)GlcNAc(b1-6)GalNAc
# Outline: as §1
# Gal6S(b1-3)GlcNAc6S = biological target: Gal6S(b1-3)GlcNAc6S
# Outline: as §1
# Gal6S(b1-4)Glc = biological target: Gal6S(b1-4)Glc
# Outline: as §1
# Gal6S(b1-4)GlcNAc = biological target: Gal6S(b1-4)GlcNAc
# Outline: as §1
# GalNAc(a1-3)Gal = biological target: GalNAc(a1-3)Gal
# Outline: as §1
# GalNAc3S(b1-4)GlcNAc3S = biological target: GalNAc3S(b1-4)GlcNAc3S
# Outline: as §1
# [25] = biological target: GlcA3S(b1-3)Gal(b1-4)GlcNAc(b1-3)Gal(b1-4)Glc
# Outline: as §1
# [26] = biological target: Man(a1-2)Man(a1-2)Man(a1-6)[Man(a1-3)]Man
# Outline: as §1
# [27] = biological target: Man(a1-2)Man(a1-3)[Man(a1-2)Man(a1-6)]Man
# Outline: as §1
# [28] = biological target: Man(a1-2)Man(a1-3)[Man(a1-2)Man(a1-6)]Man(a1-6)[Man(a1-2)Man(a1-2)Man(a1-3)]Man
# Outline: as §1
# [29] = biological target: Man(a1-2)Man(a1-3)[Man(a1-2)Man(a1-6)]Man(a1-6)[Man(a1-2)Man(a1-2)Man(a1-3)]Man(b1-4)GlcNAc(b1-4)GlcNAc
# Outline: as §1
# [30] = biological target: Man(a1-2)Man(a1-3)[Man(a1-6)]Man(a1-6)[Man(a1-2)Man(a1-3)]Man(b1-4)GlcNAc(b1-4)GlcNAc
# Outline: as §1
# [31] = biological target: Man(a1-2)Man(a1-6)[Man(a1-3)]Man(a1-6)[Man(a1-2)Man(a1-2)Man(a1-3)]Man
# Outline: as §1
# [32] = biological target: Man(a1-2)Man(a1-6)[Man(a1-3)]Man(a1-6)[Man(a1-2)Man(a1-2)Man(a1-3)]Man(b1-4)GlcNAc(b1-4)GlcNAc
# Outline: as §1
# Man(a1-3)[Man(a1-6)]Man = biological target: Man(a1-3)[Man(a1-6)]Man
# Outline: as §1
# [33] = biological target: Man(a1-3)[Man(a1-6)]Man(a1-6)[Man(a1-2)Man(a1-3)]Man(b1-4)GlcNAc(b1-4)GlcNAc
# Outline: as §1
# [34] = biological target: Man(a1-3)[Man(a1-6)]Man(a1-6)[Man(a1-3)]Man(b1-4)GlcNAc(b1-4)GlcNAc
# Outline: as §1
# [35] = biological target: Man(a1-3)[Man(a1-6)]Man(b1-4)GlcNAc(b1-4)GlcNAc
# Outline: as §1
# [36] = biological target: Neu5Ac(a2-3)Gal(b1-3)GalNAc(b1-3)Gal(a1-4)Gal(b1-4)Glc
# Outline: as §1
# [37] = biological target: Neu5Ac(a2-3)Gal(b1-3)GalNAc(b1-4)Gal(b1-4)Glc
# Outline: as §1
# [38] = biological target: Neu5Ac(a2-3)Gal(b1-3)GlcNAc(b1-2)Man(a1-3)[GlcNAc(b1-4)][Neu5Ac(a2-3)Gal(b1-3)GlcNAc(b1-2)Man(a1-6)]Man(b1-4)GlcNAc(b1-4)GlcNAc
# Outline: as §1
# [39] = biological target: Neu5Ac(a2-3)Gal(b1-3)GlcNAc(b1-3)GalNAc
# Outline: as §1
# Neu5Ac(a2-3)Gal(b1-4)Glc = biological target: Neu5Ac(a2-3)Gal(b1-4)Glc
# Outline: as §1
# [40] = biological target: Neu5Ac(a2-3)Gal(b1-4)[Fuc(a1-3)]GlcNAc6S
# Outline: as §1
# [41] = biological target: Neu5Ac(a2-6)Gal(b1-4)GlcNAc(b1-3)Gal(b1-4)GlcNAc(b1-3)Gal(b1-4)GlcNAc
# Outline: as §1
# [42] = biological target: Neu5Ac(a2-8)Neu5Ac(a2-3)[GalNAc(b1-4)]Gal(b1-4)Glc
# Outline: as §1
# [43] = biological target: Neu5Ac(a2-8)Neu5Ac(a2-8)Neu5Ac(a2-8)Neu5Ac(a2-3)[GalNAc(b1-4)]Gal(b1-4)Glc
# Outline: as §1
# [44] = biological target: Neu5Gc(b2-6)Gal(b1-4)GlcNAc
# Outline: as §1
binder,measurement,setting,value
B1,glycan array binding signal (z-score),[1],-0.164
same,glycan array binding signal (z-score),[2],-0.188
same,glycan array binding signal (z-score),[3],-0.169
same,glycan array binding signal (z-score),[4],-0.189
same,glycan array binding signal (z-score),[5],-0.17
same,glycan array binding signal (z-score),[6],-0.147
same,glycan array binding signal (z-score),[7],-0.169
same,glycan array binding signal (z-score),[8],-0.183
same,glycan array binding signal (z-score),[9],-0.156
same,glycan array binding signal (z-score),[10],-0.148
same,glycan array binding signal (z-score),[11],-0.146
same,glycan array binding signal (z-score),[12],-0.16
same,glycan array binding signal (z-score),[13],-0.194
same,glycan array binding signal (z-score),Gal(a1-2)Gal,-0.177
same,glycan array binding signal (z-score),Gal(a1-3)Gal(b1-3)GlcNAc,-0.171
same,glycan array binding signal (z-score),Gal(a1-4)Gal(b1-4)Glc,-0.169
same,glycan array binding signal (z-score),[14],-0.141
same,glycan array binding signal (z-score),Gal(b1-2)Gal,-0.172
same,glycan array binding signal (z-score),Gal(b1-3)Gal,-0.168
same,glycan array binding signal (z-score),Gal(b1-3)GlcNAc(b1-2)Man,-0.145
same,glycan array binding signal (z-score),[15],-0.174
same,glycan array binding signal (z-score),[16],-0.157
same,glycan array binding signal (z-score),[17],-0.187
same,glycan array binding signal (z-score),[18],-0.175
same,glycan array binding signal (z-score),[19],-0.143
same,glycan array binding signal (z-score),[20],-0.204
same,glycan array binding signal (z-score),[21],-0.113
same,glycan array binding signal (z-score),[22],-0.088
same,glycan array binding signal (z-score),[23],-0.141
same,glycan array binding signal (z-score),[24],-0.163
same,glycan array binding signal (z-score),Gal6S(b1-3)GlcNAc6S,-0.174
same,glycan array binding signal (z-score),Gal6S(b1-4)Glc,-0.156
same,glycan array binding signal (z-score),Gal6S(b1-4)GlcNAc,-0.124
same,glycan array binding signal (z-score),GalNAc(a1-3)Gal,-0.158
same,glycan array binding signal (z-score),GalNAc3S(b1-4)GlcNAc3S,-0.165
same,glycan array binding signal (z-score),[25],-0.164
same,glycan array binding signal (z-score),[26],7.33
same,glycan array binding signal (z-score),[27],2.86
same,glycan array binding signal (z-score),[28],6.5
same,glycan array binding signal (z-score),[29],2.96
same,glycan array binding signal (z-score),[30],9.34
same,glycan array binding signal (z-score),[31],5.18
same,glycan array binding signal (z-score),[32],6.56
same,glycan array binding signal (z-score),Man(a1-3)[Man(a1-6)]Man,2.82
same,glycan array binding signal (z-score),[33],13.5
same,glycan array binding signal (z-score),[34],3.07
same,glycan array binding signal (z-score),[35],6.6
same,glycan array binding signal (z-score),[36],-0.167
same,glycan array binding signal (z-score),[37],-0.186
same,glycan array binding signal (z-score),[38],-0.163
same,glycan array binding signal (z-score),[39],-0.169
same,glycan array binding signal (z-score),Neu5Ac(a2-3)Gal(b1-4)Glc,-0.159
same,glycan array binding signal (z-score),[40],-0.176
same,glycan array binding signal (z-score),[41],-0.171
same,glycan array binding signal (z-score),[42],-0.146
same,glycan array binding signal (z-score),[43],-0.153
same,glycan array binding signal (z-score),[44],-0.185
